Source: PubChem
Mtb FBA inh = inhibitors of M. tuberculosis fructose-bisphosphate aldolase. P9WQA3. purified M. tuberculosis FBA, fluorescence read-out. inhibition, % at 1 µM. 360,000 tested, 2.3% active. AID 588726; in the data active means inhibition above about 27%
Target sequence (P9WQA3 whole entry, looked up): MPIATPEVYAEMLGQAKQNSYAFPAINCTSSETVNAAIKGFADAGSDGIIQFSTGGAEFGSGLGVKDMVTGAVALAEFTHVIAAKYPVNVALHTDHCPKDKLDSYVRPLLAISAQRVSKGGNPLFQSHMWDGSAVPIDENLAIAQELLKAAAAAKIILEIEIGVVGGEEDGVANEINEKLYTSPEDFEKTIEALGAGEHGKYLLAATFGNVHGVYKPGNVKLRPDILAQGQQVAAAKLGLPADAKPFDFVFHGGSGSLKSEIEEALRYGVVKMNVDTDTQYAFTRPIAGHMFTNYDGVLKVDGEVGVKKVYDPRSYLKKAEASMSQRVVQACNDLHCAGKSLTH
RecA intein inh = blocks M. tuberculosis RecA intein splicing; cell-free RecA intein splicing, fluorescence; inhibition, % (concentration not given with the values); 290,000 tested, 0.75% active; P9WHJ3; in the data active means inhibition above about 30%
Mtb bLac sens = beta-lactam sensitization of Mtb H37Rv. M. tuberculosis H37Rv growth with meropenem, percent inhibition. inhibition, % at 25 µM. 330,000 tested, 0.27% active. AID 434955;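 further: growth measured after seven days incubation then overnight dye step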
GDH-TPI counter-1 = inhibits GDH-TPI coupling enzymes, artifact for Mtb FBA screen; GDH-TPI coupled enzyme counterscreen, NADH absorbance; inhibition, % at 4.8 µM; 360,000 tested, 1.2% active; in the data active means inhibition above about 30%
UGM FP inh = inhibitors of M. tuberculosis UDP-galactopyranose mutase; P9WIQ1; 320,000 tested, 0.06% active; purified UGM, fluorescence polarization probe displacement; AID 504406; inhibition, % at 10 µM; in the data active means inhibition above about 10%, passing the limit was not always enough
Rv3671c inh = Rv3671c (M. tuberculosis) protease inhibition; P9WHR9; 320,000 tested, 0.048% active; AID 2606; inhibition, % at 5.96 µM; in the data active means inhibition above about 38%;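 further: extracellular domain of Rv3671c used as enzyme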
Mtb FBA confirm = Mtb FBA inhibition, confirmed; AID 651616; inhibition, % at 1 µM; purified M. tuberculosis FBA, fluorescence read-out; shares compounds with Mtb FBA inh; 5,600 tested, 78% active; in the data active means inhibition above about 27%
GDH-TPI counter-2 = inhibits GDH-TPI coupling enzymes, flagging Mtb FBA hits; shares compounds with Mtb FBA inh; 5,600 tested, 81% active; AID 652141; GDH-TPI coupled enzyme counterscreen, fluorescence; inhibition, % at 1 µM; in the data active means inhibition above about 10%
GDH-TPI dose = GDH-TPI dose response counter-screen for Mtb FBA. 170 tested, 79% active. IC50, µM. GDH-TPI coupled enzyme assay, fluorescence, artifact counterscreen. shares compounds with Mtb FBA inh
A number is an active result; n = inactive; x = no result shown; + = active, no number. Rows were chosen to be rich in hits. Some 4% of all compounds tested hit in one or more screens of this group. Unless noted, how the calls were made is not given here.

SMILES	Mtb FBA inh	RecA intein inh	Mtb bLac sens	GDH-TPI counter-1	UGM FP inh	Rv3671c inh	Mtb FBA confirm	GDH-TPI counter-2	others
CCC(C)[C@H](NC(=O)NCCCn1ccnc1)C(=O)OC (some centres not stated)	n	n	n	n	n	n	x	x
CCOC(=O)CNc1c(-c2ccc(Cl)cc2)nc2cnccn12	68.3	n	n	n	n	n	55.7	50.0
COc1cc(/C=C2/C(=O)c3cccc([N+](=O)[O-])c3C2=O)c(Br)cc1O	n	x	n	n	n	n	x	x
Cc1cc(C)c(C(O)c2ncc(-c3cccc4ccccc34)[nH]2)c(C)c1 (configuration not stated)	57.0	x	x	n	x	x	89.2	69.0
COCCn1c(SCC(=O)N2CCCCC2)nc2c(c1=O)SCC2	41.1	n	n	n	n	n	n	n	GDH-TPI dose=n
COc1cccc(NC(=O)CCC(=O)Nc2ccc3nc(N4CCOCC4)cc(C)c3c2)c1	66	n	n	n	n	n	125	95
CC1(C)Cc2c(c(N3CCCC3)nc3sc(C(=O)Nc4ccccc4)c(N)c23)CO1	34	n	n	n	n	n	+	+
CCOc1ccccc1NC(=O)c1cccc2c1C(=O)N(CCOC)C2	n	n	n	n	n	n	x	x
COc1cccc(NC(=O)C2(C)CCN2CCc2ccccc2)c1 (configuration not stated)	n	x	x	n	x	x	x	x
CCCOc1ccc(-c2nnn(CC(=O)c3c[nH]c4ccccc34)n2)cc1	n	n	n	n	n	n	x	x
Cc1cccc(CN2C(=O)N/C(=C/c3ccc(C)s3)C2=O)c1	n	n	n	n	n	n	x	x
COc1c(F)cc2[nH]c3c(c2c1F)CCNC3=O	38	n	n	n	n	n	+	176
Cc1nc(-c2c(-c3ccc(O)cc3O)noc2C(F)(F)F)cs1	n	n	n	n	n	n	x	x
CCc1ccc(OCC(=O)Nc2ccc(-c3cc4ccccc4oc3=O)c(OC)c2)cc1	37.2	n	n	n	n	n	63.9	45.8
Nc1nc(NCCOCCO)nc(NCc2ccccc2)c1[N+](=O)[O-]	n	n	n	n	n	x	x	x
O=C1c2cccc3cccc(c23)C(=O)N1CC1CCCO1 (configuration not stated)	31.5	n	n	n	n	n	52.2	28.1
COc1ccccc1-c1cc2nc(-c3ccccc3)cc(N3CCN(C(=O)c4ccco4)CC3)n2n1	48	x	x	n	x	x	54	43
CCS(CC)=NS(=O)(=O)c1ccc(NC(C)=O)cc1	63.9	n	n	n	x	n	98.3	86.7
COc1ccc(-c2cc(=O)oc3cc(OC(=O)C4CCCCC4)c(Cl)cc23)cc1	44.7	n	n	n	n	n	46.1	42.0
Cc1ccc(S(=O)(=O)c2cc3c(=O)n4ccccc4nc3n(CC3CCCO3)c2=N)cc1C (configuration not stated)	37	n	n	n	n	n	92	63
CCOC(=O)c1cc2c(=O)n3cccc(C)c3nc2n(Cc2ccco2)c1=NC(=O)c1ccc(C)cc1	n	x	x	n	x	x	x	x
COc1ccc(NC(=O)C(Cc2ccccc2)n2cccc2)cc1OC (configuration not stated)	n	n	n	n	n	n	x	x
C#CCn1c(=NC(=O)c2sc3ccccc3c2Cl)sc2cc(S(N)(=O)=O)ccc21	39	n	n	42	n	n	+	+
CCOC(=O)c1ccccc1NC(=O)COC(=O)CSCC(=O)Nc1cc(C)on1	n	n	n	n	n	n	x	x
O=C1CCC(C(=O)N2CCOCC2)CN1Cc1ccc(Cl)cc1 (configuration not stated)	n	n	n	n	n	n	x	x
Cc1ccc(S(=O)(=O)Nc2nc3ccccc3nc2NCC2CCCO2)cc1 (configuration not stated)	n	n	n	n	n	n	x	x
O=C(COc1ccc2c3c(c(=O)oc2c1)CCC3)NCc1cccnc1	n	n	n	n	n	n	x	x
CCN(C(=O)COC(=O)c1ccccc1OCc1ccc(Cl)cc1)C1CCS(=O)(=O)C1 (configuration not stated)	n	x	n	n	n	n	x	x
O=c1c(-c2ccccc2)coc2c(CN3CCCCC3)c(O)ccc12	105.8	n	n	36.4	n	n	89.6	87.7
